# According to PubChem BioAssay:
# Unmarked numbers belong to inactive results. For part of these data: Results with a measured potency or affinity are listed apart. The source made the active and inactive calls. Unless noted, no rule for the calls is given here.
# Columns and labels:
# [1] = antimalarial activity against Dd2 strain (AID 2302;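 active = growth inhibition above 50% at the single 2 µM test dose, taken to imply half-maximal potency below 2 µM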;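 also: 0% = DMSO untreated growth and 100% = chloroquine plus artemisinin killed control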); details: P. falciparum Dd2 in RBCs, LDH growth readout, 72 h; at 2 µM; active compounds read high
# [2] = human hepatoma cell viability loss – ATP luminescence, cytotoxicity control for P. falciparum antimalarial project, primary screen (AID 2303;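 active = inhibition above 50%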;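 also: 0% = DMSO wells and 100% = digitonin-killed cells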); details: HepG2 viability, 24-48 h, at 10 µM, active compounds read high
# [3] = molecular target: L-lactate dehydrogenase (Plasmodium falciparum (isolate CDC / Honduras)) (UniProt Q27743); test: PfLDH activity inhibition – cell lysate, 3D7 strain, counter-screen for P. falciparum growth inhibition project (AID 2304);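 also: 0% = vehicle and 100% = reference inhibitor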; details: P. falciparum 3D7 crude extract, LDH APAD/NBT absorbance; at 2 µM; active compounds read high
# [4] = inhibition of 3D7 malaria parasite growth – strain 3D7 (AID 2306);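 also: 0% = DMSO wells and 100% = chloroquine plus artemisinin control wells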; details: P. falciparum 3D7 erythrocytic growth, LDH absorbance, 72 h; at 2 µM; active compounds read high
# [5] = molecular target: Calcium-dependent protein kinase 1 (Plasmodium falciparum (isolate 3D7)) (UniProt P62344); test: PfCDPK1 kinase inhibitors, biochemical, TCAMS library (AID 1159585; cut-off not given, nearly all actives have IC50 up to about 0.98 µM;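 also: inhibitors leave more ATP so luminescence rises with inhibition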); details: recombinant PfCDPK1, Kinase-Glo ATP depletion luminescence
# [6] = molecular target: Plasmodium falciparum protein kinase 6 (PK6, PF3D7_1337100) (UniProt Q8IDW1); test: PfPK6 kinase inhibitors, biochemical, TCAMS library (AID 1159586); details: recombinant PfPK6, Kinase-Glo ATP depletion luminescence
# [7] = molecular target: Protein kinase 7 (PK7), Plasmodium falciparum 3D7 (PF3D7_0213400) (UniProt Q7YTF7); test: inhibition of Plasmodium PK7 catalytic activity – biochemical, TCAMS antimalarial set, Kinase-Glo luminescence (AID 1159587); details: recombinant PfPK7, Kinase-Glo ATP depletion luminescence
# [8] = molecular target: Calcium-dependent protein kinase 4 (Plasmodium falciparum (isolate 3D7)) (UniProt Q8IBS5); test: PfCDPK4 kinase inhibitors, biochemical, TCAMS library (AID 1159588; cut-off not given, nearly all actives have IC50 up to about 0.91 µM); details: recombinant PfCDPK4, Kinase-Glo ATP depletion luminescence
# Chain of Calcium-dependent protein kinase 4 (Plasmodium falciparum (isolate 3D7)) (Q8IBS5 whole entry, looked up): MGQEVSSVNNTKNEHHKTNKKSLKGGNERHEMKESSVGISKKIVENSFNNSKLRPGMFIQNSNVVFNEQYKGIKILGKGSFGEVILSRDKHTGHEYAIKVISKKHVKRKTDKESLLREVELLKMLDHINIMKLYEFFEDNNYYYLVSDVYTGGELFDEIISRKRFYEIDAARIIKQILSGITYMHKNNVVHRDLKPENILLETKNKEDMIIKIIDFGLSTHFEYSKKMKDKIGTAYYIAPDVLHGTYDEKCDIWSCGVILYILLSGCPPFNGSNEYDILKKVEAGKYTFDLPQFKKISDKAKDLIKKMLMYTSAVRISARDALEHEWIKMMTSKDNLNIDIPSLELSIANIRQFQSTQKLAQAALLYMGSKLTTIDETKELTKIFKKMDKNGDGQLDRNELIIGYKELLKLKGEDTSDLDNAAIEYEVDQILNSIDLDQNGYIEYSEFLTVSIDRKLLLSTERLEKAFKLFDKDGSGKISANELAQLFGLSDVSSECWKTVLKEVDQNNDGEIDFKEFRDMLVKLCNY
# Chain of Protein kinase 7 (PK7), Plasmodium falciparum 3D7 (PF3D7_0213400) (Q7YTF7 1-343): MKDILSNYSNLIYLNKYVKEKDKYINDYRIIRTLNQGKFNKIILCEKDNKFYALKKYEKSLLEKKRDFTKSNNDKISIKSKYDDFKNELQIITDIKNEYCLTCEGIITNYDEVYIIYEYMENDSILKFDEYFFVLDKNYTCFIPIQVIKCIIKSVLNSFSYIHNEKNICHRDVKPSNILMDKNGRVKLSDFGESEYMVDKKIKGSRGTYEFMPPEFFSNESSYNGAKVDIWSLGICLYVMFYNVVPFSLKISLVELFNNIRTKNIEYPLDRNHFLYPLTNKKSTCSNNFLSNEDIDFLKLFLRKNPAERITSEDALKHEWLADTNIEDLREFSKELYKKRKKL
# Chain of Calcium-dependent protein kinase 1 (Plasmodium falciparum (isolate 3D7)) (P62344 whole entry, looked up): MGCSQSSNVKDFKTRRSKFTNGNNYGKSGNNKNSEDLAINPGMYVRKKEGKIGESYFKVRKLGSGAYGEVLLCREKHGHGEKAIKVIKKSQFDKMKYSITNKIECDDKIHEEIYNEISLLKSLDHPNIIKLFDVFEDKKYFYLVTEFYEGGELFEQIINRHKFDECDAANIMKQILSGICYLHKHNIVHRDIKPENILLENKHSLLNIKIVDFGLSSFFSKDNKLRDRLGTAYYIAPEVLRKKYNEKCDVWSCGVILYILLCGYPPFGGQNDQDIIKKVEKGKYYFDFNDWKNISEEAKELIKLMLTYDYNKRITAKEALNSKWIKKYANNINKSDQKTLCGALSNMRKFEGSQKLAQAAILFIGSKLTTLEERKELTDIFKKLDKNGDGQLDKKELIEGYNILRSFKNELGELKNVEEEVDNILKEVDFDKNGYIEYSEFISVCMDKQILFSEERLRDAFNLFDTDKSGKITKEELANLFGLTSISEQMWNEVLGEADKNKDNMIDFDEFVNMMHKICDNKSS
# Chain of Plasmodium falciparum protein kinase 6 (PK6, PF3D7_1337100) (Q8IDW1 1-305): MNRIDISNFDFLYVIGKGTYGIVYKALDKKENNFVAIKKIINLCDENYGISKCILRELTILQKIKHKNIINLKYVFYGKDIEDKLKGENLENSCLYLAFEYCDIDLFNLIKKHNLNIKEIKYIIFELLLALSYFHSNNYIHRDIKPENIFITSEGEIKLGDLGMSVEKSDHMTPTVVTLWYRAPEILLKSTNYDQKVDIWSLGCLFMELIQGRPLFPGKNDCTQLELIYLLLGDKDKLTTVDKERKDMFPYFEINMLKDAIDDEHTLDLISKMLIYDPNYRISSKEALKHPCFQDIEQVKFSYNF
# Chain of L-lactate dehydrogenase (Plasmodium falciparum (isolate CDC / Honduras)) (Q27743 whole entry, looked up): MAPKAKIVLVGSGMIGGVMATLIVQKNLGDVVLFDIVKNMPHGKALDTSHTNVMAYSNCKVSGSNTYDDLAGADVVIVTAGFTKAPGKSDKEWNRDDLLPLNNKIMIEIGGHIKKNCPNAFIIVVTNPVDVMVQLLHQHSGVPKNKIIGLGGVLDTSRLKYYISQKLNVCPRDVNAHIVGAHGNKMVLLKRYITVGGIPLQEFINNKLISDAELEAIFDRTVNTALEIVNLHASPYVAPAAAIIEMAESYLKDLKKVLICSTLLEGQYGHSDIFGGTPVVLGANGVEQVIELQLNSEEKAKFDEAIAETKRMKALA
Structure (SMILES),growth inhibition [1],inhibition [2],inhibition [3],growth inhibition [4],outcome [5],outcome [6],outcome [7],outcome [8]
CC(C(=O)N1CCCC1)N1CCN(S(=O)(=O)c2ccc(C(C)(C)C)cc2)CC1 (configuration not stated),86% (active),4%,0%,98% (active),inactive,inactive,inactive,inactive
O=C(Nc1ccc(Br)cc1)N(CCN1CCOCC1)CC(O)COc1ccc(Cl)c(F)c1 (configuration not stated),30%,3%,-4%,98% (active),inactive,inactive,inactive,inactive
Cc1noc(C)c1CN1CCCN(c2ccc3c(c2)CCN(Cc2ccc(-c4ncc[nH]4)cc2)CC3)CC1,39%,1%,2%,98% (active),inactive,inactive,inactive,inactive
Cc1ccc(/C=C/C(=O)NC2CCC(N3CCC(c4ccccc4C)CC3)CC2)cc1C (configuration not stated),43%,12%,-3%,100% (active),inactive,inactive,inactive,inactive
Cc1cccc2[nH]c(-c3ccc(-c4ccc(CNCCNC(=O)c5ccnn5C)cc4)cc3)nc12,98% (active),29%,-2%,102% (active),inactive,inactive,inactive,inactive
CCC(CC)(Cc1ccccc1)NC(=O)[C@H](Cc1ccc(OC)c(OC)c1)Nc1ccc(C#N)c2ccccc12,69% (active),16%,0%,90% (active),inactive,inactive,inactive,inactive
COc1cccc(NC(=O)c2cc(Br)cc(N3CCN(c4ccncc4)CC3)c2)c1,79% (active),30%,0%,100% (active),inactive,inactive,inactive,inactive
O=C(N[C@@H](CC1CCCCC1)C(=O)NC1CCCCC1)c1ccc(O)c(-c2cccc(C(F)(F)F)c2)c1,95% (active),-7%,-1%,100% (active),inactive,inactive,inactive,inactive
O=C(Nc1ccc(Cl)c(Cl)c1)C1CCC(=O)N1[C@@H](Cc1ccccc1)C(=O)NCCc1ccc(Cl)cc1 (some centres not stated),-9%,3%,0%,95% (active),inactive,inactive,inactive,inactive
CCc1c[nH]c2c(N3CCCS3(=O)=O)cc(C(=O)N[C@@H](Cc3ccccc3)[C@H](O)CNC(C)(C)c3cccc(C(F)(F)F)c3)cc12,99% (active),20%,2%,97% (active),inactive,inactive,inactive,inactive
c1ccc(-c2ccc(CNCc3ccc(-c4cccc(-c5nc6ccccc6[nH]5)c4)cc3)s2)nc1,80% (active),48%,-1%,98% (active),inactive,inactive,inactive,inactive
O=C(Nc1cccc(Cl)c1N1CCOCC1)C(Cl)(Cl)Cl,95% (active),3%,-3%,96% (active),inactive,inactive,inactive,inactive
COc1ccc(-c2cccc(NC(=O)c3ccc(Cl)cc3)c2)cc1CN(C)CCN(C)C,61% (active),37%,4%,99% (active),inactive,inactive,inactive,inactive
CN(C)CCOc1ccnc2ccc(NC(=O)Cc3ccc(-c4ccncc4)c4ccccc34)cc12,100% (active),10%,-6%,100% (active),inactive,inactive,inactive,inactive
Cc1cc(NC(=O)Nc2cccc(C#N)c2)c2ccccc2n1,82% (active),17%,-1%,100% (active),inactive,inactive,inactive,inactive
CS(=O)(=O)NCCCNCc1ccc(-c2cccc(-c3nc4ccc(C(F)(F)F)cc4[nH]3)c2)cc1,83% (active),17%,1%,100% (active),inactive,inactive,inactive,inactive
Cc1ccc(Nc2ccnc3ccc(C(F)(F)F)cc23)cc1O,69% (active),23%,-6%,102% (active),inactive,inactive,inactive,inactive
COc1ccc2nccc([C@@H](O)CN3CCC(NCC4COc5ccccc5O4)CC3)c2c1 (some centres not stated),94% (active),17%,4%,98% (active),inactive,inactive,inactive,inactive
COc1ccc(-c2nc(NC(=O)Cc3ccc(OC)c(OC)c3)sc2C)cc1,22%,33%,-2%,93% (active),inactive,inactive,inactive,inactive
COc1ccc(NC(=O)N2CCCN(CCCCCNC(=O)/C=C/c3ccc(C(F)(F)F)cc3)CC2)cc1Cl,-5%,21%,4%,93% (active),inactive,inactive,inactive,inactive

Structure (SMILES),growth inhibition [1],inhibition [2],inhibition [3],growth inhibition [4],outcome [5],outcome [6],outcome [7],outcome [8]
CC(C)N1CCN(C(CN2CCN(CCCOc3ccc4ccccc4c3)CC2)c2ccc(F)cc2)CC1 (configuration not stated),91% (active),59% (active),5%,101% (active),inactive,inactive,inactive,inactive
CC[C@H](C)CNC(=O)c1cncc(-c2ccc(CNC3CCCC3)cc2)c1,5%,-25%,0%,97% (active),inactive,inactive,inactive,inactive
COc1ccc2nccc([C@@H](O)CN3CCC(NC(=O)C(c4ccccc4C)N4CCC(Cc5ccccc5)CC4)CC3)c2c1 (some centres not stated),97% (active),10%,3%,102% (active),inactive,inactive,inactive,inactive
Nc1ncc(-c2cccc(CCN3CCOCC3)c2)cc1-c1nc2ccc(Br)cc2[nH]1,98% (active),60% (active),4%,101% (active),inactive,inactive,inactive,inactive
Cc1cccc2[nH]c(-c3cccc(-c4cccc(NC(=O)c5ccoc5)c4)c3)nc12,71% (active),19%,-4%,99% (active),inactive,inactive,inactive,inactive
Cc1ccc(NC(=O)c2cc(Br)cc(N3CCC(N(C)C)CC3)c2)cc1F,80% (active),23%,-3%,100% (active),inactive,inactive,inactive,inactive
Cc1ccnc(Nc2nc(-c3ccccn3)cs2)c1,87% (active),45%,-4%,100% (active),inactive,inactive,inactive,inactive
CCCc1ccc(NC(=O)c2ccc(CN3CCCN(Cc4ccc(OC)cc4)CC3)cc2)cc1,-4%,47%,0%,81% (active),inactive,inactive,inactive,inactive
COc1cccc(Nc2c(C(N)=O)cnc3ccc(-c4ccc(S(C)=O)cc4)cc23)c1 (configuration not stated),100% (active),-3%,9%,96% (active),inactive,inactive,inactive,inactive
CCCCCN1CCC(NC(=O)c2ccc(C(=O)Nc3ccc(C(C)C)cc3)cc2)CC1,9%,41%,-4%,98% (active),inactive,inactive,inactive,inactive
Cc1cc(N[C@@H](CC(C)C)C(=O)NCCc2ccccc2)nc(NCCc2ccc(F)cc2)n1,53% (active),12%,-1%,98% (active),inactive,inactive,inactive,inactive
COc1ccc(C2CC(c3cccs3)=NN2C(=O)CNc2cccc(C#N)c2)cc1OC (configuration not stated),35%,8%,-4%,87% (active),inactive,inactive,inactive,inactive
CCCCCCCc1c(C)[nH]c2cccc(OC)c2c1=O,47%,43%,0%,95% (active),inactive,inactive,inactive,inactive
Cc1cccc2[nH]c(-c3ccc(-c4cccc(CNCc5cccc(N)c5)c4)cc3)nc12,87% (active),0%,-4%,101% (active),inactive,inactive,inactive,inactive
Cc1ccc(Nc2nc(C)cc(NC3CCCC3)n2)cc1,89% (active),33%,0%,100% (active),inactive,inactive,inactive,inactive
Cc1cc(NN=Cc2ccc(Cl)cc2)c2cc(C(F)(F)F)ccc2n1,32%,0%,-5%,91% (active),inactive,inactive,inactive,inactive
COc1ccc(C2CCN(CCCNC(=O)c3ccc(NC(=O)c4ccc(Cl)cc4)cc3)CC2)c(OC)c1,58% (active),26%,3%,99% (active),inactive,inactive,inactive,inactive
COc1ccc(-c2ccc(NC(=O)c3cccc(Cl)c3)cc2)cc1CN1CCCC1,84% (active),35%,4%,100% (active),inactive,inactive,inactive,inactive
CN1CCN(CCCNc2ncc3c(-c4ccc(NC(=O)Nc5cc(C(F)(F)F)ccc5F)c(F)c4)nn(C)c3n2)CC1,94% (active),100% (active),1%,98% (active),inactive,inactive,inactive,inactive
